According to the supplement of paper PMC12024529:
Values joined by “and” are separate entries in the source; they are usually repeats but may differ in a detail not shown here. Equal values may be shown once.

Each compound was assayed on HEK293 WT BDD-FVIII-Gluc (assay: secreted FVIII-Gluc luciferase Z-score vs DMSO control; higher = more FVIII-Gluc secretion). Conditions: 5 µM.
Method: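 Natural plant-compound library (480 compounds, ST catalogue IDs) screened on HEK293 cells stably expressing WT BDD-FVIII-Gaussia luciferase fusion at 5 µM. Secreted Gluc activity in the medium is given as a Z-score relative to DMSO controls.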

SMILES	secreted FVIII-Gluc luciferase Z-score
C/C(=C\CNc1ncnc2nc[nH]c12)CO	0.549
COc1ccc2c(c1OC)C(=O)O[C@H]2[C@H]1c2c(cc3c(c2OC)OCO3)CCN1C	0.932
CCCCC/C=C\C/C=C\C/C=C\C/C=C\CCCC(=O)O	0.604
COc1cn(C2OC(CO)C(O)C2O)c(=O)[nH]c1=O (centres undefined)	-0.271
COc1ccccc1CC(Cc1nc2ccccc2[nH]1)c1nc2ccccc2[nH]1 (centres undefined)	0.163
CO[C@H]1/C=C/O[C@@]2(C)Oc3c(C)c(O)c4c(O)c(c(/C=N/N5CCN(C)CC5)c(O)c4c3C2=O)NC(=O)/C(C)=C\C=C\[C@H](C)[C@H](O)[C@@H](C)[C@@H](O)[C@@H](C)[C@H](OC(C)=O)[C@@H]1C	-0.504
COc1ccc2[nH]c(=O)c3c(c2c1)OC(C)(C)C=C3	-1.14
COc1cc(C(=O)OC2CC(C)=CCC3(C)CCC(O)(C(C)C)C23)ccc1O (centres undefined)	-0.405
O=c1c(O)c(-c2ccc(O)cc2)oc2cc(O)cc(O)c12	-0.239
O=C1c2ccccc2C(=O)c2c(O)c(O)cc(O)c21	-0.332
Oc1ccc(/C=C/c2cc(O)cc(O)c2)cc1	0.294
CC(=O)N1C=C(C2CCCCN2)CCC1 (centres undefined)	0.76
NC(=O)C1CCCN1C(=O)C(Cc1cnc[nH]1)NC(=O)C1CCC(=O)N1 (centres undefined)	0.443
Cc1c(C(=O)O)c(O)cc2c1C(=O)c1c(O)c([C@H]3O[C@H](CO)[C@@H](O)[C@H](O)[C@H]3O)c(O)c(O)c1C2=O	0.527 and 0.738
CC(C)CC(NC(=O)C(NC(=O)NC(Cc1ccccc1)C(=O)O)C1CCN=C(N)N1)C(=O)NC(C=O)Cc1ccccc1 (centres undefined)	0.979
C/C(=C\CNc1ncnc2c1ncn2C1OC(CO)C(O)C1O)CO (centres undefined)	-0.332
COc1cc2c3cc1Oc1c(OC)c(OC)cc4c1[C@@H](Cc1ccc(O)c(c1)Oc1ccc(cc1)C[C@@H]3N(C)CC2)N(C)CC4	0.165
CC1CC2(C)Oc3ccccc3C3OCC1(COC(=O)Nc1ccccc1)C(C)C32 (centres undefined)	-0.945
CC(C=CC1=C(C)CCCC1(C)C)=CC=CC(C)=CCO	0.89
COc1cc2c(C=O)c3c4c(cc(OC)c(OC)c4c2cc1OC)CCN3C	0.315

SMILES	secreted FVIII-Gluc luciferase Z-score
COc1ccc(-c2coc3cc(OC4OC(CO)C(O)C(O)C4O)cc(O)c3c2=O)cc1 (centres undefined)	-0.0597
NCCC(=O)N[C@@H](Cc1cnc[nH]1)C(=O)O	-1.31
O=C(O)CNC(=O)c1ccccc1	1.07
O=C1CC(c2ccc(O)cc2)Oc2cc(O)cc(O)c21 (centres undefined)	-0.524
COc1ccc2c(c1OC)C(Cc1ccccc1)N1CCc3cc4c(cc3C1C2)OCO4 (centres undefined)	0.496
CN1CCc2cccc3c2C1Cc1ccc(O)c(O)c1-3 (centres undefined)	-0.131
C[C@H](C(=O)O)c1cccc(C(=O)c2ccccc2)c1	0.342
O=c1cc(-c2ccccc2O)oc2c1ccc1ccccc12	0.301
CC[C@@H]1[C@H]2CCCCN3[C@H]2[C@H](C[C@H]3[C@@H]2C[C@H](C)C(=O)O2)[C@@H]2[C@H]1OC(=O)[C@H]2C	-0.0302
CC1C(=O)OC2CC34C5CC(C(C)(C)C)C36C(OC(=O)C6O)OC4(C(=O)O5)C21O (centres undefined)	-0.604
COc1c2occc2cc2ccc(=O)oc12	0.821
CC1(C)[C@@H](O)CC[C@]2(C)[C@H]3C(=O)C=C4[C@@H]5C[C@@](C)(C(=O)O)CC[C@]5(C)CC[C@@]4(C)[C@]3(C)CC[C@@H]12	0.00884
O[C@@H]1COC2C1OC[C@@H]2O (some centres undefined)	0.547
COc1cc2cc(Oc3ccc4ccc(=O)oc4c3)c(=O)oc2cc1O	0.379
CC(C)=CCc1c(O)cc(O)c2c1O[C@H](c1ccccc1)CC2=O	-0.692
CC(=O)OCC1OC(Oc2cc(OC(C)=O)c3c(=O)cc(-c4ccc(OC(C)=O)c(OC(C)=O)c4)oc3c2)C(OC(C)=O)C(OC(C)=O)C1OC(C)=O (centres undefined)	-0.756
N=C(N=C(N)N)N1CCOCC1	0.384
O=c1cc(-c2ccc(O)cc2O)oc2ccccc12	0.498
CC(=O)[C@H]1CC[C@H]2[C@@H]3CCC4=CC(=O)CC[C@]4(C)[C@H]3CC[C@]12C	0.00749
